# Reference: PubChem BioAssay AID602314 (ICCB-Longwood Screening Facility, Harvard Medical School, 2012)
# About 110 (0.13%) of roughly 84,000 compounds were called active. This excerpt belongs to a sample that is enriched for actives. Unmarked numbers belong to inactive results. Rule as the data show it: active = inhibition above about 30% (passing the limit was not always enough); inactive = the rest.
# System: MgrA (MarR family transcriptional regulator), Staphylococcus aureus Newman
# Experiment: modulators of MgrA DNA binding – biochemical, S. aureus Newman, fluorescence polarization, primary screen (AID 602314);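 also: 0% = protein plus DNA without compound and 100% = DNA alone without protein; higher means less MgrA bound to DNA so lower polarization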
# Conditions: stronger effect = higher value, concentration not given here
row,Compound,inhibition
1,O=C1CC(c2cccc(Br)c2)c2c(c3ccccc3oc2=O)O1 (stereo not given),13.6%
2,COc1cccc(N2C(=O)/C(=C/c3ccsc3)C(=O)NC2=S)c1,18.1%
3,CCN(CC)P1(=S)OC(C)(C)CC1(C)O (stereo not given),0.3%
4,O=C1NC(=O)C(C2(C3C(=O)NC(=O)NC3=O)C(=O)Nc3ccccc32)C(=O)N1,1.5%
5,Cn1c([O-])c([N+](C)(C)C)c(=O)n(C)c1=O,0.5%
6,CCn1cc(C=C(C#N)C#N)c2ccccc21,-2.65%
7,CN1CCc2c(c(S)[nH]c(=S)c2C#N)C1,77.6% (active)
8,O=C1CSC(c2ccccc2)c2c(-c3ccccc3)nn(-c3ccccc3)c2N1 (stereo not given),-0.55%
9,CCN1C(=O)/C(=C/C=C/c2ccco2)C(=O)NC1=S,66.7% (active)
10,NC1=C(C(=O)OCc2ccccc2)C2(C(=O)Nc3ccc(Br)cc32)c2c(c3ccccc3oc2=O)O1 (stereo not given),-0.3%
